Inconclusive results are not listed. Calls of active or inactive are those of the source. Unless noted, calls come from the whole dose curve.
Assays:
[1] = qHTS assay to identify small molecule antagonists of the sonic hedgehog signaling (Shh) pathway (AID 1259369); note: nearly all actives have a fitted effect of over 45% in size; note: potency is the fitted concentration of half-maximal effect
Outline: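 NIH/3T3-derived 3T3Gli1-Luc cells with stably integrated Gli1-Luc reporter were preincubated 4hr at 37 C, then given compounds in DMSO plus Shh conditioned medium and incubated 24hr. Firefly luciferase luminescence read after 30min reagent at room temperature.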

[2] = qHTS assay to identify small molecule agonists of the androgen receptor (AR) signaling pathway in the presence of an antagonist - cell viability counter screen (AID 1259379; active = well fitted curve in the direction sought with a large enough effect in the repeat runs; an effect the other way counts as inactive or inconclusive; note: series mostly up to about 92 µM; nearly all actives have a fitted effect of over 25% in size)
Outline: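 MDA-kb2 human breast carcinoma cells (stable MMTV-luciferase, AR/GR responsive) were seeded 3,000 cells/well, pre-incubated 5 hr at 37C without CO2, then given 3.0uM nilutamide and compounds at 15 concentrations for 16 hr. Viability was read by CellTiter-Fluor fluorescence.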

[3] = qHTS assay to identify small molecule agonists of the estrogen receptor beta (ER-beta) signaling pathway - cell viability counter screen (AID 1259380; active = well fitted curve in the direction sought with a large enough effect in the repeat runs; an effect the other way counts as inactive or inconclusive; note: nearly all actives have a fitted effect of over 30% in size)
Outline: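 ER-beta-UAS-bla HEK293T cells in medium with 2% charcoal-stripped FBS were preincubated 6 hr at 37C, dosed with compound in DMSO for 16 hr, then after the bla read, CellTiter-Glo was added for 30 min at room temperature; luminescence recorded.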

[4] = target: Androgen receptor (Homo sapiens) (UniProt P10275); test: qHTS assay to identify small molecule agonists of the androgen receptor (AR) signaling pathway in the presence of an antagonist (AID 1259381); note: nearly all actives have a fitted effect of over 15% in size
Androgen receptor (Homo sapiens), sequence (P10275 whole entry, looked up): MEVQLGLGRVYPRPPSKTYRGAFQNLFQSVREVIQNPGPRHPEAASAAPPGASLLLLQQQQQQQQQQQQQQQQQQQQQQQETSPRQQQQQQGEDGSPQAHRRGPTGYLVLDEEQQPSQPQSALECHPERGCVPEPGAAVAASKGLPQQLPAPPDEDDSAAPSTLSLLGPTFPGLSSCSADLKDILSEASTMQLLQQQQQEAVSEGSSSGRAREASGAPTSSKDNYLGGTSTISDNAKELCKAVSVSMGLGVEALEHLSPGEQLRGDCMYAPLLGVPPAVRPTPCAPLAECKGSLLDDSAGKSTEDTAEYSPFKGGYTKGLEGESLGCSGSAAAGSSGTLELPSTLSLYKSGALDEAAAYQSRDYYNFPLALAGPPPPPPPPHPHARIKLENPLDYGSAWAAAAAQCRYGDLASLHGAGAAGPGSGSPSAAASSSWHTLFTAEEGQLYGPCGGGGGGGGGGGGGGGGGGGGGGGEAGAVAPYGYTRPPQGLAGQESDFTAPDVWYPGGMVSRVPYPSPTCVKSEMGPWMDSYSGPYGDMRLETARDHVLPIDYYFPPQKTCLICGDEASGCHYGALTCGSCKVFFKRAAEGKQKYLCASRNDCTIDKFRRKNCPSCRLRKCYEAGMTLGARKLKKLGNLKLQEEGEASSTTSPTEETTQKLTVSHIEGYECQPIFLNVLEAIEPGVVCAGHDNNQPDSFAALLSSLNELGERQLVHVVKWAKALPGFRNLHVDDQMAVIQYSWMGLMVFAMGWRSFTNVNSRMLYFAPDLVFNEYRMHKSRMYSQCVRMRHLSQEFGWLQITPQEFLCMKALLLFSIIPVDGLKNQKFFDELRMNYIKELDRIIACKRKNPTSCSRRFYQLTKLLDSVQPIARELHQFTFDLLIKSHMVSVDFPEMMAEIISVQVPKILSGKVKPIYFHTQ
Outline: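 MDA-kb2 human breast carcinoma cells carrying an MMTV-luciferase reporter (AR- and GR-responsive) were treated with compounds at 15 concentrations plus 3.0uM final nilutamide for 16hr at 37C without CO2; luminescence was read after ONE-Glo addition.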

[5] = qHTS assay to identify small molecule antagonists of the estrogen receptor beta (ER-beta) signaling pathway - cell viability counter screen (AID 1259382; active = well fitted curve in the direction sought with a large enough effect in the repeat runs; an effect the other way counts as inactive or inconclusive; note: series mostly up to about 92 µM; nearly all actives have a fitted effect of over 55% in size)
Outline: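 ER-beta-UAS-bla HEK293T cells (2,000/well, 2% charcoal-stripped FBS) were pre-incubated 6 hr at 37C, then given compound plus 1nM final 17-beta-estradiol for 16 hr. Viability was read in the same wells by CellTiter-Glo luminescence after 30 min at room temperature.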

[6] = qHTS assay to identify small molecule agonists or antagonists of the thyroid stimulating hormone receptor (TSHR) signaling pathway - wild type cell line counter screen (AID 1259384)
Outline: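 Wild-type Hek293 cells, 800/well, 18 h at 37C, then compound with Ro20-1724 for 30 min RT. cAMP by HTRF (cAMP-d2/anti-cAMP cryptate), 1 h RT, fluorescence read. 15 concentrations, triplicates.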

[7] = target: Progesterone receptor (Homo sapiens) (UniProt P06401); test: qHTS assay to identify small molecule agonists of the progesterone receptor (PR) signaling pathway (AID 1346784); note: nearly all actives have a fitted effect of over 30% in size
Progesterone receptor (Homo sapiens), sequence (P06401 whole entry, looked up): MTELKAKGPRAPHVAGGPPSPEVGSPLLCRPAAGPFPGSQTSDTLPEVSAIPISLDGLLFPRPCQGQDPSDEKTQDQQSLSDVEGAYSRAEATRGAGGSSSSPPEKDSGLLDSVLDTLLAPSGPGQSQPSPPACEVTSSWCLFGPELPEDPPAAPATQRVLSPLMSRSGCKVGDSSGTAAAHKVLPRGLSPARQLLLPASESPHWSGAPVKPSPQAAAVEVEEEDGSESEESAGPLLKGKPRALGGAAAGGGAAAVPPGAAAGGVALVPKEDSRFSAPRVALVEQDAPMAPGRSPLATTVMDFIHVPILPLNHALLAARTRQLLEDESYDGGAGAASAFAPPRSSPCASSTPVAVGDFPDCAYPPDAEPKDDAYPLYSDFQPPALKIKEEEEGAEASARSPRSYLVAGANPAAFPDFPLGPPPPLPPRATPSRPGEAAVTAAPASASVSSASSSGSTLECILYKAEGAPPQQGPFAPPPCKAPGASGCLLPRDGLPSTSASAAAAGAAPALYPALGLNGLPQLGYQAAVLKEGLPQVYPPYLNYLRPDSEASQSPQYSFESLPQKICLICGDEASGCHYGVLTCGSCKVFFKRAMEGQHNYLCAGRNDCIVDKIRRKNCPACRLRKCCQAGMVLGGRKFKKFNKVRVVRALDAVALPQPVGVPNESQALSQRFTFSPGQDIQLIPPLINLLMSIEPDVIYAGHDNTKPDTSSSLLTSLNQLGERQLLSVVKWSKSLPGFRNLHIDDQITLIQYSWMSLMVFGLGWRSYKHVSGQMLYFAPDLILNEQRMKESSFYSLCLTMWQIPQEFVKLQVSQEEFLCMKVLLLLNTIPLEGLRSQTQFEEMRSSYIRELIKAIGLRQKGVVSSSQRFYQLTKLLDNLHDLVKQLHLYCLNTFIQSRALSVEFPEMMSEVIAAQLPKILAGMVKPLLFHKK
Outline: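 PR-UAS-bla HEK 293T cells (beta-lactamase reporter under UAS) in 2% charcoal-stripped FBS, dosed with 23 nL compound after 6 hr, incubated 16hr at 37C. LiveBLAzer B/G FRET substrate added, fluorescence read after 2 hours.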

[8] = qHTS assay to identify small molecule antagonists of the progesterone receptor (PR) signaling pathway - cell viability counter screen (AID 1346798; active = well fitted curve in the direction sought with a large enough effect in the repeat runs; an effect the other way counts as inactive or inconclusive; note: series mostly up to about 92 µM; nearly all actives have a fitted effect of over 50% in size)
Outline: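 PR-UAS-bla HEK293T cells, 3,000/well in 2% charcoal-stripped FBS medium, dosed with compounds plus R5020 agonist and incubated 16 h at 37C. Viability then measured in the same wells by CellTiter-Glo luminescence after 30 min at RT.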

[9] = qHTS assay to identify small molecule agonists of the progesterone receptor (PR) signaling pathway - cell viability counter screen (AID 1346799); note: nearly all actives have a fitted effect of over 45% in size
Outline: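 Counter screen in the PR-UAS-bla HEK293T wells (2% charcoal-stripped FBS, 16 h compound exposure at 37 C) after the bla read. CellTiter-Glo added, 30 min at room temperature, luminescence read as cell viability.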

[10] = qHTS assay to identify small molecule antagonists of the TGF-beta/Smad signaling pathway - cell viability counter screen (AID 1346824; active = well fitted curve in the direction sought with a large enough effect in the repeat runs; an effect the other way counts as inactive or inconclusive; note: nearly all actives have a fitted effect of over 50% in size)
Outline: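 SBE-bla HEK 293T cells, incubated overnight, then compound plus 0.25 ng/mL TGF-beta1 (stock added) for 5 hr at 37 C. Viability was read in the same wells by CellTiter-Glo luminescence after 30 min at room temperature.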

[11] = qHTS assay to identify small molecule agonists of the TGF-beta/Smad signaling pathway - cell viability counter screen (AID 1346829; active = well fitted curve in the direction sought with a large enough effect in the repeat runs; an effect the other way counts as inactive or inconclusive; note: top concentration of the series differs between compounds; nearly all actives have a fitted effect of over 45% in size)
Outline: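 After overnight seating at 37 C and 5% CO2, reporter cells got compounds for 5 hr and FRET substrate for 2 hr; cell viability then came from CellTiter-Glo luminescence.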

[12] = target: Thyrotropin-releasing hormone receptor (Homo sapiens) (UniProt P34981); test: qHTS assay to identify small molecule antagonists of the thyrotropin-releasing hormone receptor (TRHR) signaling pathway (AID 1346877; active = well fitted inhibition curve with a large enough effect in the repeat runs, not every such curve was filed as active; note: series mostly up to about 51 µM)
Thyrotropin-releasing hormone receptor (Homo sapiens), sequence (P34981 whole entry, looked up): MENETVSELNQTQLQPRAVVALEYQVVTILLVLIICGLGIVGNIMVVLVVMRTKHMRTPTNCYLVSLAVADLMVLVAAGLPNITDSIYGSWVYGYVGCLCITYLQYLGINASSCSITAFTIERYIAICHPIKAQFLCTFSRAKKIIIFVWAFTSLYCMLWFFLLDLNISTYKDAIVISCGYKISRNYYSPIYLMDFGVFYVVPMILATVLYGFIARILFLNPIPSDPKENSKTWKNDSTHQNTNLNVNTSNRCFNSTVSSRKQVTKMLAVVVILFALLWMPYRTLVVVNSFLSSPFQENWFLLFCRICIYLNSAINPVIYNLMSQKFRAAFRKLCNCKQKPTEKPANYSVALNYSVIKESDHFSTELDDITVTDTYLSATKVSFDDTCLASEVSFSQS
Outline: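 TRHR-expressing HEK293 cells were seeded, cultured 18 h at 37 °C, then loaded with calcium dye for 2 h. Compounds were pre-incubated 5 min at room temperature before 1 nM TRH (final) was added, and kinetic fluorescence was recorded for 3 min.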

[13] = target: Thyrotropin-releasing hormone receptor (Homo sapiens) (UniProt P34981); test: qHTS assay to identify small molecule agonists of the thyrotropin-releasing hormone receptor (TRHR) signaling pathway (AID 1346891); note: series mostly up to about 58 µM
Outline: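 HEK293 cells expressing TRHR plated 18 h at 37 C/5% CO2, calcium dye-loaded 2 h at 37 C, then compound added (agonist mode); kinetic calcium fluorescence read 3 min at 1 s intervals; 15 concentrations in triplicate.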

[14] = target: Estrogen receptor beta (Homo sapiens) (UniProt Q92731); test: qHTS assay to identify small molecule antagonists of the estrogen receptor beta (ER-beta) signaling pathway (AID 1259378; active = well fitted inhibition curve with a large enough effect in the signal ratio in the repeat runs, not every such curve was filed as active; the % refers to the signal ratio)
Estrogen receptor beta (Homo sapiens), sequence (Q92731 whole entry, looked up): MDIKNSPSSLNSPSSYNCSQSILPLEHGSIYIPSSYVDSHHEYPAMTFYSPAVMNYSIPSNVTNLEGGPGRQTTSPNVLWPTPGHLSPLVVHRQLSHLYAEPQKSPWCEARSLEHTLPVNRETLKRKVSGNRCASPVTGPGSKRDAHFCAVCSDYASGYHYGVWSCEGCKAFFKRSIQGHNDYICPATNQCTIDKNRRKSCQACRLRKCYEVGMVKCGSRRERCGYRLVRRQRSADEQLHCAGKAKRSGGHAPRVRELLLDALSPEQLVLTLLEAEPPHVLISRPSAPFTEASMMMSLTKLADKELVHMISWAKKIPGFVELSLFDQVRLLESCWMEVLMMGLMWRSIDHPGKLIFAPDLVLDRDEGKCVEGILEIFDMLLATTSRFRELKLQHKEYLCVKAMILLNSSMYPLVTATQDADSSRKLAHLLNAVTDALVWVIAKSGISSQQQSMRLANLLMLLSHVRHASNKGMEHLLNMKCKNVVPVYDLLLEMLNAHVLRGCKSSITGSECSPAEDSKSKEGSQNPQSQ
Outline: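 ER-beta-UAS-bla HEK293T cells in 2% charcoal-stripped FBS medium treated with compound plus 1nM final 17-beta-estradiol for 16 hr at 37C. Beta-lactamase reporter read by FRET substrate fluorescence after 2 hours at room temperature.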

[15] = target: Estrogen receptor (Homo sapiens) (UniProt P03372); test: qHTS assay to identify small molecule agonists of the estrogen receptor alpha (ER-alpha) signaling pathway in the presence of an antagonist (AID 1259383); note: top concentration of the series differs between compounds; nearly all actives have a fitted effect of over 15% in size
Estrogen receptor (Homo sapiens), sequence (P03372 whole entry, looked up): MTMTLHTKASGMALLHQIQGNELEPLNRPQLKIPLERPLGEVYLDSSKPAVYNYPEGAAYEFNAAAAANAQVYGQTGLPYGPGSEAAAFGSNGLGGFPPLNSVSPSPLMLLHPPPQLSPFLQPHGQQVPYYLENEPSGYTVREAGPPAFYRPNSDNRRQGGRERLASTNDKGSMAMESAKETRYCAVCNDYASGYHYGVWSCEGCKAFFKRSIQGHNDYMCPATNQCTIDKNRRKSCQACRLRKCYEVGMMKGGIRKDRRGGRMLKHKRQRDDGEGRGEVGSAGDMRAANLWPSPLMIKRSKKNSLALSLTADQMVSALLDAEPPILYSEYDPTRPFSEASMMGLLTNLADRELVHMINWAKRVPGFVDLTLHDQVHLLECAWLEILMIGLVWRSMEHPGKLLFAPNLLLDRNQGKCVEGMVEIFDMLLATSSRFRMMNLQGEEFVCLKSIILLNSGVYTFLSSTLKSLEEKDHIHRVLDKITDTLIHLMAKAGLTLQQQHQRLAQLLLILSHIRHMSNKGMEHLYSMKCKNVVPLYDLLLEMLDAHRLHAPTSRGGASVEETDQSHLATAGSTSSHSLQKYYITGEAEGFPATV
Outline: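 VM7Luc4E2 cells (endogenous full-length ER-alpha, 4×ERE-luciferase) were precultured 5 days in phenol red-free medium with 10% charcoal-stripped FBS, given 10.0nM ICI-182,780 (final), then treated with compounds at 15 concentrations for 22hr at 37C; luminescence read with ONE-Glo.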

[16] = qHTS assay to identify small molecule agonists of the estrogen receptor alpha (ER-alpha) signaling pathway in the presence of an antagonist - cell viability counter screen (AID 1259386; active = well fitted curve in the direction sought with a large enough effect in the repeat runs; an effect the other way counts as inactive or inconclusive;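 note: cells exposed to compounds for 22 h at 37 °C before the viability read; nearly all actives have a fitted effect of over 30% in size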; note: potency is the fitted concentration of half-maximal effect)
Outline: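 VM7Luc4E2 cells (endogenous full-length ER-alpha, 4×ERE-luciferase) were held 5 days in phenol red-free medium with 10% charcoal-stripped FBS, plated, then given 10.0nM ICI-182,780 and compounds at 15 concentrations for 22hr at 37C; viability read by CellTiter-Fluor fluorescence.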

[17] = qHTS assay to identify small molecule agonists of the TGF-beta/Smad signaling pathway (AID 1346859; active = well fitted activation curve with a large enough effect in the signal ratio in the repeat runs, not every such curve was filed as active; the % refers to the signal ratio; note: series mostly up to about 77 µM)
Outline: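 SBE-bla HEK293T cells plated overnight, then compound exposure for 5 h at 37 C. Beta-lactamase reporter read with LiveBLAzer B/G FRET substrate after 2 h at room temperature, fluorescence at 405 nm excitation, 460/530 nm emission.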

[18] = target: Thyrotropin receptor (Homo sapiens) (UniProt P16473); test: qHTS assay to identify small molecule antagonists of the thyroid stimulating hormone receptor (TSHR) signaling pathway (AID 1259385); note: nearly all actives have a fitted effect of over 20% in size
Thyrotropin receptor (Homo sapiens), sequence (P16473 whole entry, looked up): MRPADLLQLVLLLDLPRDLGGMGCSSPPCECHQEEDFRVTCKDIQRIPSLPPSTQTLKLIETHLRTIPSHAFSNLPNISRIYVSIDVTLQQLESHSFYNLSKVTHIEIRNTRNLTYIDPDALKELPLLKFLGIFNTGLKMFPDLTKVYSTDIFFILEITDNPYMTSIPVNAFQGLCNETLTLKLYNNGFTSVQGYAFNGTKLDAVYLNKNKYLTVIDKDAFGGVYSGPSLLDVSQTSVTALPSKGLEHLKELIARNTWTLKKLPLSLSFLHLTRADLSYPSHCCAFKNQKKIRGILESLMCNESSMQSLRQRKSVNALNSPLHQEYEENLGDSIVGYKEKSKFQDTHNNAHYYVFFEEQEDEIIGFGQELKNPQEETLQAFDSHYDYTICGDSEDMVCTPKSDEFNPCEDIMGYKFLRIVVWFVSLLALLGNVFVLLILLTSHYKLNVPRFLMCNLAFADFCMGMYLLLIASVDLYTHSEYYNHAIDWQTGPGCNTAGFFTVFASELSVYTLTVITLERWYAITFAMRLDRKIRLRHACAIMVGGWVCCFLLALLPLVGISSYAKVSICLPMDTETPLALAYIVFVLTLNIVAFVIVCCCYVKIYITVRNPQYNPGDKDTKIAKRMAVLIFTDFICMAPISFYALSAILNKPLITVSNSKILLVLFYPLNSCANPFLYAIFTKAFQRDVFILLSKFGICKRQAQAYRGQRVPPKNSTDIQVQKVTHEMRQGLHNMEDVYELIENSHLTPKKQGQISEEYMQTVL
Outline: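 TSHR-HEK293 cells (800/well) plated 18 h, then compounds with Ro20-1724 and TSH at 1.5 ng/mL final, 30 min at room temperature. cAMP quantified by HTRF (cAMP-d2/anti-cAMP-cryptate, 1 h); 15 concentrations in triplicate.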

[19] = target: Progesterone receptor (Homo sapiens) (UniProt P06401); test: qHTS assay to identify small molecule antagonists of the progesterone receptor (PR) signaling pathway (AID 1346795; active = well fitted inhibition curve with a large enough effect in the signal ratio in the repeat runs, not every such curve was filed as active; the % refers to the signal ratio)
Outline: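 PR-UAS-bla HEK293T cells with beta-lactamase reporter under UAS control, in 2% charcoal-stripped FBS, treated with compounds plus 1 nM promegestone (R5020, final) for 16 hr at 37C. Read-out: FRET beta-lactamase substrate fluorescence after 2 hr at room temperature.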

Measured: Potency

Cc1ccccc1CO[C@@H]1C[C@@]2(C(C)C)CC[C@]1(C)O2
not listed: [14] | [15] | [16] | [17] | [18] | [19]
inactive: all other assays above

CCOP(=S)(OCC)Oc1cc(-c2ccccc2)on1
not listed: [4] | [9] | [10] | [18] | [19]
inactive: all other assays above

[O]=[Cd]
not listed: [4] | [14] | [16] | [17]
inactive: all other assays above

CCCCc1ccc(O)cc1
not listed: [4] | [17]
inactive: all other assays above

Cc1ncc(CNC(=O)N(CCCl)N=O)c(N)n1
not listed: [4] | [8] | [14] | [17]
inactive: all other assays above

CNC(=O)Oc1ccc(N(C)C)c(C)c1
not listed: [4] | [14]
inactive: all other assays above

C[N+](=O)[O-]
not listed: [4] | [14] | [16] | [18]
inactive: all other assays above

COc1cc(OC)nc(NC(=O)NS(=O)(=O)c2ncccc2OCC(F)(F)F)n1
not listed: [3] | [4] | [12] | [13] | [17]
inactive: all other assays above

O=[N+]([O-])c1cccc2cccnc12
not listed: [3] | [4] | [14] | [19]
inactive: all other assays above

CCS(=O)(=O)CCSP(=O)(OC)OC
not listed: [4] | [12] | [13] | [14] | [15]
inactive: all other assays above

CCOC(=O)C1(c2ccccc2)CCN(CCc2ccc(N)cc2)CC1
not listed: [3] | [12] | [13] | [14] | [16] | [19]
inactive: all other assays above

CC(CCc1ccccc1)NC(C)C(O)c1ccc(O)cc1 (centres undefined)
not listed: [3] | [4] | [12] | [13] | [14] | [17] | [19]
inactive: all other assays above

Nc1c(Br)cc([N+](=O)[O-])cc1[N+](=O)[O-]
active: [1] 31 µM | [16] 31 µM
not listed: [2] | [3] | [14] | [19]
inactive: all other assays above

From PubChem BioAssay (Tox21)
